# ± gives the uncertainty stated by the source. The full ranking holds about 9,900 compounds; the median of “viability index relative to DMSO control” is about 1, and the lowest 2% start at about 0.85. This is one part of a sample in which the lowest values are shown more often than they occur.
# Test system: Plasmodium falciparum NF54 stage V gametocytes
# Test: viability index relative to DMSO control (fraction); higher = less gametocyte killing
# Conditions: 2.5 µM, incubation time: 72 h
# Procedure, shortened: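 In 1,536-well plates, 10 µl of serum-free medium holding P. falciparum NF54 stage V gametocytes (0.75% gametocytemia, 1.25% hematocrit) received compound at 2.5 µM for 72 hr at 37°C in low oxygen. After one to two hours with 3 µl of 2.5 µM MitoTracker Red CMXRos containing 0.13% saponin, red particles of 20–70 µm2 were counted in a single field per well. Viability index is reported as the particle count over the plate mean of wells treated with solvent only.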
# [1] = library set: Broad Institute DOS
# [2] = library set: Broad Institute Blood Stage
Compound,viability index [1],viability index [2]
COc1ccc2c3c([C@H](CO)NC[C@]33CN(Cc4ccc(F)cc4)C3)n(C)c2c1,0.841 ± 0.014,–
COc1ccc(-c2ccc3c(c2)[C@@H]2[C@@H](CCN2C(=O)c2cccc(F)c2)[C@@H](CO)N3)cc1,0.996 ± 0.08,–
CN(C)CC(=O)N1C[C@@H]2N[C@H](C1)[C@@H]2c1ccc(C2=CCCCC2)cc1,0.898 ± 0.013,–
CNC[C@H]1Oc2c(NS(=O)(=O)c3ccc(Cl)cc3)cccc2C(=O)N([C@@H](C)CO)C[C@H]1C,1.01 ± 0.034,–
COc1ccccc1-c1ccc2n(c1=O)C[C@@H]1[C@@H](CO)[C@H](C(=O)N3CCOCC3)[C@H]2N1CC1CC1,1.04 ± 0.016,–
COc1ccc(NC(=O)N(C)C[C@H]2Oc3c(NC(=O)Nc4ccccc4)cccc3C(=O)N([C@@H](C)CO)C[C@H]2C)cc1,–,0.724 ± 0.05
CCCNC(=O)N1[C@H](C#N)[C@H](c2ccc(C#Cc3ccc(F)cc3)cc2)[C@@H]1CO,–,0.844 ± 0.021
O=C(Nc1ccc(F)cc1)N1CC(=O)N2[C@H](CO)[C@H](c3ccc(-c4cccc(F)c4)cc3)[C@H]2C1,1.05 ± 0.019,–
Cc1ccc(OC(=O)N(C)C[C@@H]2OCc3ccccc3-c3ccccc3C(=O)N([C@@H](C)CO)C[C@H]2C)cc1,0.88 ± 0.0063,–
CC(C)C#Cc1ccc([C@H]2[C@H]3CN(C(=O)Cc4ccccc4)CC(=O)N3[C@H]2CO)cc1,1.045 ± 0.0096,–
O=C(Cc1ccccc1)N1CC(=O)N2[C@H](CO)[C@H](c3ccc(C#CCc4ccccc4)cc3)[C@H]2C1,–,0.699 ± 0.1
C[C@H](CO)N1C[C@H](C)[C@@H](CN(C)Cc2ccc(Oc3ccccc3)cc2)OCc2ccccc2-c2ccccc2C1=O,0.801 ± 0.016,–
N#C[C@@H]1[C@@H](c2ccc(-c3cccc(F)c3)cc2)[C@H](CO)N1C(=O)NC1CCCC1,0.935 ± 0.064,–
COc1ccc(S(=O)(=O)Nc2ccc3c(c2)CC(=O)N([C@H](C)CO)C[C@H](C)[C@H](CN(C)Cc2ccc(C(=O)Nc4ccccc4N)cc2)O3)cc1,0.766 ± 0.044,–
COc1ccc(S(=O)(=O)Nc2ccc3c(c2)C(=O)N([C@H](C)CO)C[C@H](C)[C@@H](CN(C)S(=O)(=O)c2ccc(Cl)cc2)OCCCC[C@H](C)O3)cc1,0.886 ± 0.03,–
C[C@@H]1CN([C@H](C)CO)C(=O)c2cccc(NC(=O)c3ccc(-c4nccs4)cc3)c2O[C@H]1CN(C)C(=O)Nc1ccc(C(F)(F)F)cc1,0.97 ± 0.025,–
C[C@@H]1CCCCO[C@H](CN(C)Cc2ccc(Cl)c(Cl)c2)[C@@H](C)CN([C@H](C)CO)C(=O)c2cc(NC(=O)c3ccncc3)ccc2O1,1.05 ± 0.047,–
C[C@H]1CN([C@@H](C)CO)C(=O)c2c(c3ccccc3n2C)-c2ccccc2CO[C@H]1CN(C)S(=O)(=O)c1ccc(Cl)cc1,–,0.738 ± 0.023
COCC#Cc1ccc([C@H]2[C@H]3CN(C(=O)C4CCCCC4)CC(=O)N3[C@H]2CO)cc1,1.01 ± 0.034,–
COc1ccc(NC(=O)N(C)C[C@@H]2Oc3c(NC(=O)CCCCCC(=O)Nc4ccccc4N)cccc3C(=O)N([C@H](C)CO)C[C@H]2C)cc1,0.893 ± 0.012,–
CC(C)CC#Cc1ccc([C@H]2[C@H]3CN(C(=O)Nc4ccccc4)CCCCN3[C@H]2CO)cc1,0.99 ± 0.061,–
COCC(=O)N1[C@H](C#N)[C@H](c2ccccc2-c2cccc(C)c2)[C@H]1CO,1.15 ± 0.053,–
O=C(NC[C@@H]1[C@@H](c2ccccc2)[C@H](CO)N1Cc1ccccn1)C1CCCC1,1.05 ± 0.068,–

Compound,viability index [1],viability index [2]
COc1ccc2c3c([C@@H](CO)N(C[C@]33CN(C3)C(=O)Cc3ccncc3)C(=O)Nc3ccc(F)cc3)n(C)c2c1,0.974 ± 0.085,–
COC(=O)C[C@H]1C[C@H]2c3cc(N)ccc3O[C@H]2[C@H](CO)O1,1.05 ± 0.0071,–
Cc1cccc(-c2ccc([C@H]3[C@H]4CN(S(=O)(=O)c5ccccc5F)CCCCN4[C@H]3CO)cc2)c1,0.973 ± 0.094,–
C[C@H](CO)N1C[C@H](C)[C@H](CN(C)S(=O)(=O)c2ccc(F)cc2)OCc2ccccc2-c2c(n(C)c3ccccc23)C1=O,–,0.942 ± 0.045
CO[C@H](CN(C)S(=O)(=O)c1ccc(C)cc1)[C@H](C)CN(C(=O)Nc1ccccc1F)[C@@H](C)CO,0.986 ± 0.025,–
COc1cccc(C#Cc2ccc([C@H]3[C@@H](CO)N(C(=O)C4CCCC4)[C@H]3C#N)cc2)c1,–,0.882 ± 0.054
O=C1CCC(=O)N[C@@H](c2ccccc2)C/C=C\CCN1,1.01 ± 0.087,–
COCC(=O)Nc1ccc2c(c1)C(=O)N(C)[C@@H]1CC[C@H](CC(=O)N3CCc4ccccc4C3)O[C@@H]1CO2,1.0023 ± 0.00098,–
C[C@H]1CN([C@@H](C)CO)C(=O)c2c(c3ccccc3n2C)-c2ccccc2CO[C@@H]1CN(C)C(=O)[C@@H](Cc1ccccc1)N(C)C,1.07 ± 0.11,–
O=C(Nc1cccc(Cl)c1)N1C[C@H]2[C@@H](c3ccccc31)[C@@H](CO)N2Cc1cccnc1,1.06 ± 0.092,–
COc1ccc(NC(=O)N2C[C@@]3(C2)CN([C@H](CO)c2c3c3ccc(OC)cc3n2C)C(=O)C2CCC2)cc1,–,0.841 ± 0.05
O=C(N[C@@H]1CC[C@H](CC(=O)N2CCOCC2)O[C@H]1CO)c1cccc(F)c1,1.07 ± 0.062,–
C[C@H](CO)N1C[C@H](C)[C@@H](CN(C)S(=O)(=O)c2ccc(Cl)cc2)OCCCC[C@H](C)Oc2ccc(NC(=O)Nc3ccc(C(F)(F)F)cc3)cc2C1=O,1.1 ± 0.11,–
CC(C)C#Cc1ccc([C@@H]2[C@@H](CO)N3C(=O)CN(C(=O)Cc4ccccc4)C[C@H]23)cc1,1.04 ± 0.039,–
O=C(C[C@@H]1CC[C@H]2NC[C@@H](O)COC[C@@H]2O1)Nc1ccc(-c2ccccc2)cc1,0.826 ± 0.077,–
CC(C)CC#Cc1ccc([C@H]2[C@H](CO)N3CCCCN(C(=O)Nc4ccccc4)C[C@@H]23)cc1,0.935 ± 0.034,–
COc1ccc2c3c([C@@H](CO)NC[C@]33CCN(Cc4ccc(cc4)-c4ccccn4)CC3)n(C)c2c1,–,0.946 ± 0.052
Cc1ccc(S(=O)(=O)N(C)C[C@@H]2Oc3c(NS(C)(=O)=O)cccc3C(=O)N([C@H](C)CO)C[C@@H]2C)cc1,0.939 ± 0.13,–
COCc1cn([C@@H]2C[C@@H]3O[C@H](CO)CC[C@@H]3O[C@@H]2CCc2ccc(-c3ccc(OC)cc3)cc2)nn1,–,0.791 ± 0.041
CC(C)(C)S(=O)N1Cc2cc(C(=O)O)nc(-c3cccc(-c4cc5ccccc5o4)c3)c2[C@@H]1CCO (some centres not stated),1.03 ± 0.023,–
COc1ccccc1C#Cc1ccc([C@H]2[C@@H](C#N)N(C(=O)C3CCCCC3)[C@H]2CO)cc1,–,0.345 ± 0.087
COCC(=O)N1C[C@@]2(C1)CN([C@H](CO)c1[nH]c3cc(OC)ccc3c21)C(=O)Nc1ccccc1F,1.03 ± 0.071,–
C[C@@H]1CCCCO[C@@H](CN(C)S(=O)(=O)c2ccc(F)cc2)[C@H](C)CN([C@@H](C)CO)C(=O)c2cc(N(C)C)ccc2O1,1.05 ± 0.092,–

Compound,viability index [1],viability index [2]
COc1ccc(NC(=O)N2CCCCN3[C@@H](CO)[C@@H](c4ccc(-c5ccccc5F)cc4)[C@@H]3C2)cc1,0.993 ± 0.011,–
COc1ccc2c3c([nH]c2c1)[C@@H](CO)N(C[C@]31CN(C1)C(=O)NC(C)C)C(=O)C1CCOCC1,1.03 ± 0.045,–
C[C@H](CO)N1C[C@H](C)[C@H](CN(C)S(=O)(=O)c2cn(C)cn2)Oc2cc(C#Cc3cccc(F)c3)ccc2S1(=O)=O,0.9878 ± 0.0014,–
N#C[C@H]1[C@@H](c2ccccc2-c2ccccc2F)[C@@H](CO)N1C(=O)c1cccc(F)c1,1.16 ± 0.25,–
C[C@H](CO)N1C[C@H](C)[C@@H](CN(C)C(=O)Nc2ccc(-c3ccccc3)cc2)OCc2ccccc2-c2ccccc2C1=O,1.019 ± 0.0076,–
C[C@@H]1CN([C@@H](C)CO)C(=O)Cc2cc(NC(=O)CCC(F)(F)F)ccc2O[C@@H]1CN(C)CC1CC1,1.04 ± 0.075,–
CCC(=O)N1[C@H](CO)[C@H]2c3ccccc3N(S(=O)(=O)c3ccc(F)cc3)C[C@H]21,0.958 ± 0.067,–
CCCNC(=O)N1[C@H](C#N)[C@@H](c2ccc(C#Cc3cccc(F)c3)cc2)[C@@H]1CO,0.981 ± 0.013,–
N#C[C@H]1[C@@H](c2ccc(C#Cc3cccc(F)c3)cc2)[C@@H](CO)N1C(=O)C1CCOCC1,1.05 ± 0.058,–
N#Cc1cccc(-c2ccc3c(c2)[C@H]2[C@H](CCN2S(=O)(=O)c2ccc(F)cc2)[C@@H](CO)N3)c1,0.949 ± 0.023,–
C[C@H]1CN([C@@H](C)CO)C(=O)c2ccccc2-c2ccccc2CO[C@H]1CN(C)C(=O)Nc1ccc(-c2ccccc2)cc1,0.724 ± 0.14,–
CNC[C@H]1OCCCC[C@@H](C)Oc2ccc(NC(=O)Nc3ccc(OC)cc3)cc2C(=O)N([C@@H](C)CO)C[C@@H]1C,0.965 ± 0.12,–
CN(C)C(=O)c1cccc(-c2ccc3c(c2)[C@@H]2[C@@H](CCN2Cc2nccs2)[C@@H](CO)N3)c1,0.785 ± 0.07,–
C[C@H]1CN([C@@H](C)CO)C(=O)c2c(c3ccccc3n2C)-c2ccccc2CO[C@@H]1CN(C)C(=O)Nc1ccccc1C(F)(F)F,1.009 ± 0.0034,–
COc1ccc2c3c([nH]c2c1)[C@H](CO)N(C[C@]31CCN(Cc2cncnc2)CC1)C(=O)CN(C)C,0.991 ± 0.06,–
C[C@H](CO)N1C[C@H](C)[C@H](CN(C)S(=O)(=O)c2ccc(C#N)cc2)OCc2ccccc2-c2c(n(C)c3ccccc23)C1=O,–,1.01 ± 0.03
COc1ccc2c3c([nH]c2c1)[C@@H](CO)N(C[C@]31CCN(CC2CCCCC2)CC1)C(=O)CN(C)C,–,0.807 ± 0.026
COc1ccccc1C#Cc1ccc([C@@H]2[C@@H](CO)N(C(=O)C3CCC3)[C@H]2C#N)cc1,1.06 ± 0.047,–
COc1ccc(S(=O)(=O)Nc2ccc3c(c2)C(=O)N([C@H](C)CO)C[C@@H](C)[C@H](CN(C)S(=O)(=O)c2ccc(Cl)cc2)OCCCC[C@H](C)O3)cc1,0.823 ± 0.033,–
COC(=O)C[C@H]1CC[C@H]2[C@@H](COc3ccc(NS(=O)(=O)c4ccc(C)cc4)cc3C(=O)N2C)O1,1.114 ± 0.0014,–
CO[C@H]1CN(C)C(=O)c2cc(NC(=O)c3cnccn3)ccc2OC[C@H](C)NC[C@H]1C,1.09 ± 0.041,–
